The results in this text go back to PubChem BioAssay (NCATS).

Inconclusive results are not listed. Activity calls are given as the source filed them. Unless noted, calls come from the whole dose curve; as a rule, active = well fitted curve in the direction sought with a large enough effect; inconclusive = small, poorly fitted or top-dose-only effect, or another doubt; inactive = no such curve, though single readings can be large; an effect the other way counts as inactive or inconclusive.

Assay [1] in a line: Quantitative High-Throughput drug screen in 47 multiple myeloma cell lines against the NCATS MIPE library collection: PE2_PLB cell viability assay (AID 1919869). Note: nearly all actives have a fitted effect of over 35% in size. Note: potency is the fitted concentration of half-maximal effect. The procedure, abridged: (§1)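 Viability after 48 h drug exposure was measured as ATP-dependent luminescence. Cells, 500 per well, sat at 37 °C under 5% CO2; DMSO wells set 100%, media-only wells 0%.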
Assay [2] is described as follows: Quantitative High-Throughput drug screen in 47 multiple myeloma cell lines against the NCATS MIPE library collection: PCM6_Riken cell viability assay (AID 1919870). Note: nearly all actives have a fitted effect of over 30% in size. Note: potency is the fitted concentration of half-maximal effect. The procedure, abridged: as §1
Assay [3] in a line: Quantitative High-Throughput drug screen in 47 multiple myeloma cell lines against the NCATS MIPE library collection: RPMI8226_ATCC cell viability assay (AID 1919871). Note: nearly all actives have a fitted effect of over 30% in size. Note: potency is the fitted concentration of half-maximal effect. The procedure, abridged:
as §1

Assay [4] is described as follows: Quantitative High-Throughput drug screen in 47 multiple myeloma cell lines against the NCATS MIPE library collection: OPM2_DSMZ cell viability assay (AID 1919872). Note: nearly all actives have a fitted effect of over 30% in size. Note: potency is the fitted concentration of half-maximal effect. Summed up: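 Myeloma cell lines, 500 cells per well, exposed to MIPE 4.0 library compounds for 48 h at 37C, 5% CO2. Viability from ATP by CellTiter-Glo luminescence; normalised to DMSO (100%) and media-only (0%) wells.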

The nature of assay [5]: Quantitative High-Throughput drug screen in 47 multiple myeloma cell lines against the NCATS MIPE library collection: KMS11_JCRBsus cell viability assay (AID 1919873). Note: nearly all actives have a fitted effect of over 50% in size. Note: potency is the fitted concentration of half-maximal effect. Summed up:
as §1

Assay [6] can be described thus: qHTS drug screen for cell cycle checkpoint inhibitors in PARPi-resistant BRCA-mutant ovarian cancer cell lines. (AID 1963452; calls by dose curve). Conditions: PEO1/OlaR viability, CellTiter-Glo luminescence, 96 h, stronger effect = lower value. Summed up: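 PEO1, PEO4 and PEO1/OlaR ovarian cancer cells, 600 per well, exposed 96 h at 37C to a dilution series. Viability read by CellTiter-Glo luminescence, normalized to DMSO and empty wells; activity summarized as Z-AUC.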
On the technique in general: Quantitative high-throughput screening tests each substance at several concentrations.

A short description of assay [7]: Quantitative High-Throughput drug screen in 47 multiple myeloma cell lines against the NCATS MIPE library collection: KMS28BM_JCRB cell viability assay (AID 1919874). Note: nearly all actives have a fitted effect of over 35% in size. Note: potency is the fitted concentration of half-maximal effect. Summed up: as §1
A short description of assay [8]: qHTS profiling for inhibitors of Plasmodium falciparum proliferation (AID 504749).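 For activity, negative = inhibition: 0% = DMSO vehicle and full inhibition = artemisinin control.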 For all read-outs here: nearly all actives have a fitted effect of over 60% in size. Note: potency is the fitted concentration of half-maximal effect. The conditions noted are these: P. falciparum in erythrocytes, SYBR Green DNA, 72 h; for activity, negative = inhibition: at 28.7 µM (top of the series). Summed up:
(§2)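 Readout was DNA-dye fluorescence from lysed cultures, ex 485/em 535 nm. Parasitized red cells had grown 72 h with compound; data scaled between 0.29 uM artemisinin and DMSO wells and corrected using vehicle-only plates.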

Another assay has as its system 3D7. The assay is described as above. The conditions noted are these: P. falciparum in erythrocytes, SYBR Green DNA, 72 h; series mostly up to 28.7 µM. The procedure, abridged: as §2
The next assay relates to 7G8. Described as above. Conditions: P. falciparum in erythrocytes, SYBR Green DNA, 72 h; series mostly up to 28.7 µM. The procedure, abridged: as §2
In the next assay the test system is AA1029. The description is as above. The conditions noted are these: P. falciparum in erythrocytes, SYBR Green DNA, 72 h; series mostly up to 28.7 µM. The procedure, abridged:
as §2

A further assay has as its system AS120. Described as above. The conditions noted are these: P. falciparum in erythrocytes, SYBR Green DNA, 72 h; series mostly up to 28.7 µM. Summed up: as §2
The next assay concerns ATS189. The description is as above. The conditions noted are these: P. falciparum in erythrocytes, SYBR Green DNA, 72 h; series mostly up to 28.7 µM. The procedure, abridged:
as §2

In the next assay the test system is ATS95. The description is as above. The conditions noted are these: P. falciparum in erythrocytes, SYBR Green DNA, 72 h; series mostly up to 28.7 µM. The procedure, abridged: as §2
In the next assay the test system is C2A. Described as above. The conditions noted are these: P. falciparum in erythrocytes, SYBR Green DNA, 72 h; series mostly up to 28.7 µM. The procedure, abridged: as §2
For the next assay, the system named is CP185. Described as above. Conditions: P. falciparum in erythrocytes, SYBR Green DNA, 72 h; series mostly up to 28.7 µM. The procedure, abridged:
as §2

The next assay has as its system CP191. The description is as above. Conditions: P. falciparum in erythrocytes, SYBR Green DNA, 72 h; series mostly up to 28.7 µM. Summed up:
as §2

A further assay has as its system CP192. The description is as above. Conditions: P. falciparum in erythrocytes, SYBR Green DNA, 72 h; series mostly up to 28.7 µM. The procedure, abridged:
as §2

For another assay, the system named is CP194. Described as above. The conditions noted are these: P. falciparum in erythrocytes, SYBR Green DNA, 72 h; series mostly up to 28.7 µM. The procedure, abridged:
as §2

Assay [9] is described as follows: qHTS for identification of novel therapeutic agents for treatment of microphthalmiaassociated transcription factor (MiT) renal cell carcinoma (RCC) (AID 1963991; calls by dose curve; note: potency is the fitted concentration of half-maximal effect;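 for z-score: curves scaled with 100% = DMSO viability and 0% = empty wells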). The conditions noted are these: CellTiter-Glo, 48 h; for z-score: stronger effect = lower value. The procedure, abridged: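 UOK109/UOK124/UOK145 (TFE3 fusions, three partners); 500 cells/well; MIPE v4.0, 1912 cpds, 11 conc.; 48 h, 37 C; CellTiter-Glo, 15 min RT; lum. Norm.: DMSO 100%, empty 0%.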

Where [10] appears, read: measured here: PEO1 parental Z-AUC.
[11] abbreviates: TFE3-RCC UOK109 viability, measured here: UOK109 Z-AUC.
The mark [12] stands for this setting: TFE3-RCC viability, measured here: UOK124 Z-AUC.
Where [13] appears, read: TFE3-RCC viability, measured here: UOK145 Z-AUC.

Consider `Clc1ccc2ncc(-c3cccc(NC4CNC4)n3)n2c1`, for which the Potency in assay [1] was 16.6 µM (active); in assay [2] it was 18.7 µM (active); in assay [3] it was 20.9 µM (active); in assay [4] it was 23.5 µM (active); in assay [5], 20.9 µM (active). In addition, the figures for the Z-AUC in [6], in assay [6] (setting [10]) and in [6] (measured here: PEO4 Z-AUC) were -0.578 (inactive), 0.128 and -0.613, respectively.

Take `Cc1cnc(Nc2ccc(F)cc2Cl)nc1-c1c[nH]c(C(=O)N[C@H](CO)c2cccc(Cl)c2)c1`: the Potency in assay [1] was 6.62 µM (active); in assay [2], 18.7 µM (active); in [3] it was 20.9 µM (active); in assay [4] it was 18.7 µM (active); in [5], 16.6 µM (active). The Z-AUC in assay [6] was 0.276 (inactive); in assay [6] (setting [10]), 0.0916; in assay [6] (measured here: PEO4 Z-AUC), 0.18.

Take `CC=CC1=C(C(=O)O)N2C(=O)[C@H](NC(=O)[C@H](N)c3ccc(O)cc3)[C@@H]2SC1`: the Potency entry in [1], in [2], in assay [3], in [4], in [5] and in assay [7] was “inactive” each time. The Potency result with 3D7, in the assay with 7G8, in the assay with AA1029, in the assay with AS120, in the assay with ATS189 and in the assay with ATS95 was “inactive” each time. Further, the Potency entry with C2A, in the assay with CP185, in the assay with CP191, in the assay with CP192 and in the assay with CP194 was “inactive” in each case. In addition, the activity, negative = inhibition in assay [8] (parasite line A) is -3.61% (inactive); in assay [8] (parasite line B), -5.72% (inactive).

Regarding `CC(C)c1cc(C(=O)N2Cc3ccc(CN4CCN(C)CC4)cc3C2)c(O)cc1O`, the Potency in [1] was 0.296 µM (active); in [2], 0.935 µM (active); in assay [3] it was 0.264 µM (active); in assay [4], 0.332 µM (active); in assay [5], 0.105 µM (active); in assay [9] (TFE3-RCC UOK109 viability, active = Z-AUC below -0.8 in all three lines), 0.418 µM (active). The Z-AUC in assay [6] is -1.06 (inactive); in assay [6] (setting [10]), -0.777; in [6] (measured here: PEO4 Z-AUC), -0.0282. Further, the z-score is -0.923 in assay [9] (setting [11]), -0.898 in [9] (setting [12]) and -0.85 in assay [9] (setting [13]).

For `COC(=O)C1=C(C)NC(C)=C(C(=O)OCCN2CCN(C(c3ccccc3)c3ccccc3)CC2)C1c1cccc([N+](=O)[O-])c1` (stereo not given), the Potency entry in assay [1], in assay [2], in assay [3], in [4], in [5] and in assay [7] was “inactive” throughout. Also, the results for the Z-AUC in assay [6], in assay [6] (setting [10]) and in [6] (measured here: PEO4 Z-AUC) were -0.27 (inactive), -0.345 and 0.196, respectively. In addition, the z-score in assay [9] (setting [11]) is 0.729; in assay [9] (setting [12]), 0.516; in assay [9] (setting [13]), -0.011. The Potency was 3.16 µM (active) in [8] (parasite line A); 3.98 µM (active) in assay [8] (parasite line B); 1.41 µM (active) in the assay with 7G8; 2.24 µM (active) with AA1029; 2 µM (active) in the assay with AS120; 1.58 µM (active) in the assay with ATS189. The Potency in the assay on ATS95 is 2.51 µM (active); in the assay with C2A, 3.55 µM (active); in the assay on CP185 it was 4.47 µM (active); in the assay on CP191, 3.16 µM (active); in the assay on CP192, 4.78 µM (active); in the assay on CP194, 5.36 µM (active).

`CNC(=O)c1cc(Oc2ccc(NC(=O)Nc3cc(C(C)(C)C)nn3-c3ccc4ncccc4c3)c(F)c2)ccn1`: the Potency is 5.26 µM (active) in assay [1]; 2.64 µM (active) in assay [2]; 16.6 µM (active) in assay [3]; 18.7 µM (active) in [4]; 9.35 µM (active) in [7]. In addition, the Z-AUC in assay [6] was 0.924 (inactive); in [6] (setting [10]), 1.09; in assay [6] (measured here: PEO4 Z-AUC), 1.19.

Take `COc1cc(Nc2ncc(F)c(Nc3ccc4c(n3)N(COP(=O)(O)O)C(=O)C(C)(C)O4)n2)cc(OC)c1OC`: the Potency in assay [1] is 1.18 µM (active); in assay [2] it was 9.35 µM (active); in assay [3], 20.9 µM (active); in assay [4] it was 18.7 µM (active); in [5] it was 2.96 µM (active). Further, the Z-AUC is 0.561 (inactive) in [6], 0.402 in [6] (setting [10]) and 0.538 in assay [6] (measured here: PEO4 Z-AUC).

Take `Nc1ccn([C@@H]2O[C@H](CO)[C@H](O)C2(F)F)c(=O)n1`: the Potency was 0.332 µM (active) in [1]; 1.87 µM (active) in assay [2]; 0.469 µM (active) in assay [3]; 0.296 µM (active) in [5]; 5.62 µM (active) in [8] (parasite line A); 0.316 µM (active) in [8] (parasite line B). The Potency was 3.16 µM (active) with 3D7; 2.82 µM (active) with 7G8; 1.58 µM (active) with AA1029; 3.55 µM (active) in the assay with AS120; 3.98 µM (active) in the assay with ATS189; 5.62 µM (active) in the assay with ATS95. The Potency in the assay with C2A is 3.98 µM (active); in the assay with CP185, 5.62 µM (active); with CP191 it was 1.41 µM (active); in the assay with CP192, 6.01 µM (active); in the assay on CP194, 6.75 µM (active). In addition, the Potency entry in assay [4] was “inactive”.

On to `O=c1[nH]c(=O)n(C2CCCO2)cc1F` (stereo not given), for which the Potency result (in [1]; in assay [2]; in assay [3]; in [4]; in assay [5]; with 3D7) was “inactive” each time. Also, the Potency result with 7G8, in the assay with AA1029, with AS120, in the assay with ATS189, in the assay with ATS95 and in the assay with C2A was “inactive” each time. The Potency entry with CP185, in the assay on CP191, in the assay with CP192 and in the assay with CP194 was “inactive” throughout. For the same compound, the Z-AUC in assay [6] was 1.33 (inactive); in [6] (setting [10]), 1.12; in assay [6] (measured here: PEO4 Z-AUC), 0.998. The figures for the activity, negative = inhibition in [8] (parasite line A) and in assay [8] (parasite line B) were 8.19% (inactive) and 12.8% (inactive), respectively.

With `Cn1cncc1[C@@](N)(c1ccc(Cl)cc1)c1ccc2c(c1)c(-c1cccc(Cl)c1)cc(=O)n2C`, the Potency was 16.6 µM (active) in assay [1]; 20.9 µM (active) in assay [2]; 5.26 µM (active) in assay [3]; 11.8 µM (active) in assay [4]; 7.43 µM (active) in [5]. The Z-AUC in assay [6] is -0.153 (inactive); in assay [6] (setting [10]), 0.145; in assay [6] (measured here: PEO4 Z-AUC), -0.275.

Consider `N#Cc1c(O)c2c(-c3ccc(-c4ccccc4O)cc3)csc2[nH]c1=O`, for which the Potency result in assay [1], in assay [2], in [3], in assay [4] and in assay [5] was “inactive” each time. Also, the Z-AUC in [6] was 0.825 (inactive); in assay [6] (setting [10]), 1.08; in assay [6] (measured here: PEO4 Z-AUC), 1.07. In addition, the z-score came to 0.657 in assay [9] (setting [11]), 0.453 in assay [9] (setting [12]) and 0.62 in assay [9] (setting [13]).
